The values below come from ChEMBL document CHEMBL1961873, “Compounds: GSK PKIS; Assays: Nanosyn kinase panel” (2012).

What is called inhibition is the drop in the measured response relative to a control, in per cent.

Assay [1] addresses MAP/microtubule affinity-regulating kinase 3 (Homo sapiens) (UniProt P27448). The settings on record: at 1 µM.
Assay [2] has as its target T1, MAP/microtubule affinity-regulating kinase 4 (Homo sapiens) (UniProt Q96L34).
T1 sequence (whole entry): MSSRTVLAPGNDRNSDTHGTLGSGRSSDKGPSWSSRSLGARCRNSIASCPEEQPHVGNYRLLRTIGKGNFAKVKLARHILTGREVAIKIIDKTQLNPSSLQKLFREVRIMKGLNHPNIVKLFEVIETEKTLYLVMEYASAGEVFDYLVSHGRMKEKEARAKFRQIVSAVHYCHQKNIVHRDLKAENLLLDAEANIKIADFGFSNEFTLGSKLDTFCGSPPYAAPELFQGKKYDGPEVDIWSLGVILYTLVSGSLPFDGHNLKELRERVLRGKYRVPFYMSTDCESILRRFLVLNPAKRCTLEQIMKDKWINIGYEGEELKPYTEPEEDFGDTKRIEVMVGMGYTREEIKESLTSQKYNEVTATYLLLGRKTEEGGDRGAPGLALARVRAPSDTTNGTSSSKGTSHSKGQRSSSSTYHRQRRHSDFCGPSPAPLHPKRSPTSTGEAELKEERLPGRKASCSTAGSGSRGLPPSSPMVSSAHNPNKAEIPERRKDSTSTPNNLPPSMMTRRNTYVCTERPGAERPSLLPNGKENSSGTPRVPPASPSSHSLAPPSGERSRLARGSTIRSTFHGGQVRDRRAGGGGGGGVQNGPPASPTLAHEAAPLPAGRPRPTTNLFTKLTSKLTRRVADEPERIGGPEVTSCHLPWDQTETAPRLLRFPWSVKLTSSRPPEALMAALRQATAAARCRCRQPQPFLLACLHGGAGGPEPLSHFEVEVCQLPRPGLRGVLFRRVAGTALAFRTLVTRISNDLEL
The note with it: at 0.1 µM.

In assay [3] the target is T1, MAP/microtubule affinity-regulating kinase 4 (Homo sapiens). The note with it: at 1 µM.
Assay [4] addresses Maternal embryonic leucine zipper kinase (Homo sapiens) (UniProt Q14680). The note with it: at 0.1 µM.
Assay [5] has the same target. The settings on record: at 1 µM.
In assay [6] the target is MAP kinase-interacting serine/threonine-protein kinase 1 (Homo sapiens) (UniProt Q9BUB5). The settings on record: at 0.1 µM.
Chain of MAP kinase-interacting serine/threonine-protein kinase 1 (Homo sapiens) (Q9BUB5 whole entry, looked up): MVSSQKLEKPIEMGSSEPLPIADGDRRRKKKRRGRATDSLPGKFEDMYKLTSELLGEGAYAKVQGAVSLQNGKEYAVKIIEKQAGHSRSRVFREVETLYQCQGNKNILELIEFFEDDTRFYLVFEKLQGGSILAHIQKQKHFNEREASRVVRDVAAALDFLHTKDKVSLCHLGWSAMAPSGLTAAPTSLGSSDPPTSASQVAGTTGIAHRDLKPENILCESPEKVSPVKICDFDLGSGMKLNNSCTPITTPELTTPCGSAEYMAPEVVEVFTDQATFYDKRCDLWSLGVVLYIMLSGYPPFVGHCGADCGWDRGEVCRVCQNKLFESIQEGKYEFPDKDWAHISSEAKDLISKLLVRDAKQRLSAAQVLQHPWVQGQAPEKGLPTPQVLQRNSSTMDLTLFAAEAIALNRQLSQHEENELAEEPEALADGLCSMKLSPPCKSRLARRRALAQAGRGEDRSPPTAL
For assay [7] the target is unchanged. The settings on record: at 1 µM.
The target in assay [8] is MAP kinase-interacting serine/threonine-protein kinase 2 (Homo sapiens) (UniProt Q9HBH9). The note with it: at 0.1 µM.
Chain of MAP kinase-interacting serine/threonine-protein kinase 2 (Homo sapiens) (Q9HBH9 whole entry, looked up): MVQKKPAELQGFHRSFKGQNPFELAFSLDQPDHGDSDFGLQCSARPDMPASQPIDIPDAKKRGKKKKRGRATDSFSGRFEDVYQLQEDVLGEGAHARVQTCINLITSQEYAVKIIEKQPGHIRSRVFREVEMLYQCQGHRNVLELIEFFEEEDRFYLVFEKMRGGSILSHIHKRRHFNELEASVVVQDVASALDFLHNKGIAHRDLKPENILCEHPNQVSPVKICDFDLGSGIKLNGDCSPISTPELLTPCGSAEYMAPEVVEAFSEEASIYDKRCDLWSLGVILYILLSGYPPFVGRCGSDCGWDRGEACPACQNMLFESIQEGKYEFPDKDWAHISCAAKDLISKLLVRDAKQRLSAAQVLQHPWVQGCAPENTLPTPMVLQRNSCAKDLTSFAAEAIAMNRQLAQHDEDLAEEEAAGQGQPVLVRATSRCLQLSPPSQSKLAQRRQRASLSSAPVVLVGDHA
The target is the same in assay [9]. The note with it: at 1 µM.
Assay [10] has as its target Serine/threonine-protein kinase MARK2 (Homo sapiens) (UniProt Q7KZI7). The settings on record: at 0.1 µM.
Assay [11] has the same target. The settings on record: at 1 µM.
Assay [12] addresses PAS domain-containing serine/threonine-protein kinase (Homo sapiens) (UniProt Q96RG2). The note with it: at 0.1 µM.
The target is the same in assay [13]. The note with it: at 1 µM.
For assay [14], the target named is Phosphorylase b kinase gamma catalytic chain, skeletal muscle/heart isoform (Homo sapiens) (UniProt Q16816). The note with it: at 0.1 µM.
Chain of Phosphorylase b kinase gamma catalytic chain, skeletal muscle/heart isoform (Homo sapiens) (Q16816 whole entry, looked up, canonical isoform): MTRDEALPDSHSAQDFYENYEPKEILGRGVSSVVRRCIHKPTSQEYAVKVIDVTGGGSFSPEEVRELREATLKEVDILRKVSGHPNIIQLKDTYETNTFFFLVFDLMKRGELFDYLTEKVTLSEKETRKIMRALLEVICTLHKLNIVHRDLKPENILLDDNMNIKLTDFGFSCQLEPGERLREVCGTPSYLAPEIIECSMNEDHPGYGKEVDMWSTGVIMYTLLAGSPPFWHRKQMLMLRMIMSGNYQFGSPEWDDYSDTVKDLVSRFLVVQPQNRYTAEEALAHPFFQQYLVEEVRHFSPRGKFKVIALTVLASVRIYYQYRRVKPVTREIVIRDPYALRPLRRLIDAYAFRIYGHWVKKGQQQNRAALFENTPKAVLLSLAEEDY
Assay [15] has the same target. The settings on record: at 1 µM.
Assay [16] has as its target T2, Phosphorylase b kinase gamma catalytic chain, liver/testis isoform (Homo sapiens) (UniProt P15735).
T2 sequence (whole entry): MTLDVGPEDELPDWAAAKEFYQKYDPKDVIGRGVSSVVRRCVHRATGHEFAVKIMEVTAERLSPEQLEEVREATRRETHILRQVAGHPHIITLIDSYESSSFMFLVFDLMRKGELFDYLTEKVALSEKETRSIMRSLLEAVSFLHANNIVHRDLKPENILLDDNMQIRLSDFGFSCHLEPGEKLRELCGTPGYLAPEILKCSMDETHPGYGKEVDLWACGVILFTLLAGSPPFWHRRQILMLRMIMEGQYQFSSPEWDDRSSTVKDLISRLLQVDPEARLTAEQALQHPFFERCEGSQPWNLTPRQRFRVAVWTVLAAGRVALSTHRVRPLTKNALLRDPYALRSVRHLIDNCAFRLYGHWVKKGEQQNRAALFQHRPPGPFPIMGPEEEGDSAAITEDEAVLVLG
The settings on record: at 0.1 µM.

Assay [17] has as its target T2, Phosphorylase b kinase gamma catalytic chain, liver/testis isoform (Homo sapiens). The note with it: at 1 µM.
In assay [18] the target is Serine/threonine-protein kinase pim-1 (Homo sapiens) (UniProt P11309). The note with it: at 0.1 µM.
Chain of Serine/threonine-protein kinase pim-1 (Homo sapiens) (P11309 whole entry, looked up): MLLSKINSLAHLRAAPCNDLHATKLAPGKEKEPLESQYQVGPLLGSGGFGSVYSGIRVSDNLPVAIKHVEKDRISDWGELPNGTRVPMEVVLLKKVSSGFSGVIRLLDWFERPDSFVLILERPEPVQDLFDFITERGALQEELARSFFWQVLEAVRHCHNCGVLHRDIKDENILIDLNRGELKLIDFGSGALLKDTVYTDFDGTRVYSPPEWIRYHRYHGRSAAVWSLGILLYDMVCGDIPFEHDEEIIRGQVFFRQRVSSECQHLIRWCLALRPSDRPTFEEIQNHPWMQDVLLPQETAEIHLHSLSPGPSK
Assay [19] has the same target. The note with it: at 1 µM.
Assay [20] addresses Serine/threonine-protein kinase pim-2 (Homo sapiens) (UniProt Q9P1W9). The note with it: at 0.1 µM.

Chain of Serine/threonine-protein kinase MARK2 (Homo sapiens) (Q7KZI7 whole entry): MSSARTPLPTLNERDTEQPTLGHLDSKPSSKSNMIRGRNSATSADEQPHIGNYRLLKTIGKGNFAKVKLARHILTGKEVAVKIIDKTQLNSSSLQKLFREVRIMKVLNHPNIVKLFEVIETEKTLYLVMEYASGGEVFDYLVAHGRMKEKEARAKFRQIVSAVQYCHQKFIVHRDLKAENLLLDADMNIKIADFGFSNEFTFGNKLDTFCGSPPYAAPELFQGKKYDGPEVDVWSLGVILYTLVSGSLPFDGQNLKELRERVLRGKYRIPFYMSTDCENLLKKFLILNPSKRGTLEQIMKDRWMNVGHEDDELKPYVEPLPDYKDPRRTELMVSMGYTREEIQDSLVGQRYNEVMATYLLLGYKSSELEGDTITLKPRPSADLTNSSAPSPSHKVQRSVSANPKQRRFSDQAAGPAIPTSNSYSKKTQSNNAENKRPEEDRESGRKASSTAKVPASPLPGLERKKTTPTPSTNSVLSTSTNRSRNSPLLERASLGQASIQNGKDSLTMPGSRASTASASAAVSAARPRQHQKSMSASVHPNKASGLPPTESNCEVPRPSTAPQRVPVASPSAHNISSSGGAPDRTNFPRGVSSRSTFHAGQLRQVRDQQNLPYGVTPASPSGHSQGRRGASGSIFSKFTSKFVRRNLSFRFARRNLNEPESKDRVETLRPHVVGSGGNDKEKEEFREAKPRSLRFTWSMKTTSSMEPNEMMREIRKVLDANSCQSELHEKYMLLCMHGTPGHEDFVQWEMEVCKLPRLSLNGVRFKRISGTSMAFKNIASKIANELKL
Chain of MAP/microtubule affinity-regulating kinase 3 (Homo sapiens) (P27448 whole entry, looked up): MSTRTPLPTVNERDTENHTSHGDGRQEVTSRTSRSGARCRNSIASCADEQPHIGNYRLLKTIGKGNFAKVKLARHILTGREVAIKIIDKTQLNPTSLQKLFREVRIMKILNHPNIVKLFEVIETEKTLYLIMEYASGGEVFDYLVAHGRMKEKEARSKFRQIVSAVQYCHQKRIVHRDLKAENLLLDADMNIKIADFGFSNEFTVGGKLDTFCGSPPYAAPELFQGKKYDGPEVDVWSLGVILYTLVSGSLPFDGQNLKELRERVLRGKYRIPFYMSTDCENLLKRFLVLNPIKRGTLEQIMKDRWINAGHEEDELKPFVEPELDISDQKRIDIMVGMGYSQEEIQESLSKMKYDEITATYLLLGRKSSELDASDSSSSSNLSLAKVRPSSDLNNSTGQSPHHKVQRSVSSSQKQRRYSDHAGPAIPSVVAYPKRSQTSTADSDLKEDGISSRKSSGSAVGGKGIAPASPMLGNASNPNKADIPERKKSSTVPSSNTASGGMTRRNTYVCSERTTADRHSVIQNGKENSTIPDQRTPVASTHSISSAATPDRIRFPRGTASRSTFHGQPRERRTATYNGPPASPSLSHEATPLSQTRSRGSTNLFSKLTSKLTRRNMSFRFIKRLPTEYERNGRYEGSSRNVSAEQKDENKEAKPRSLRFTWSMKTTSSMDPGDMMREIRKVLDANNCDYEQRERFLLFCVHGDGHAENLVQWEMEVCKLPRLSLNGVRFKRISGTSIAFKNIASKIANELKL
Chain of Maternal embryonic leucine zipper kinase (Homo sapiens) (Q14680 whole entry, looked up): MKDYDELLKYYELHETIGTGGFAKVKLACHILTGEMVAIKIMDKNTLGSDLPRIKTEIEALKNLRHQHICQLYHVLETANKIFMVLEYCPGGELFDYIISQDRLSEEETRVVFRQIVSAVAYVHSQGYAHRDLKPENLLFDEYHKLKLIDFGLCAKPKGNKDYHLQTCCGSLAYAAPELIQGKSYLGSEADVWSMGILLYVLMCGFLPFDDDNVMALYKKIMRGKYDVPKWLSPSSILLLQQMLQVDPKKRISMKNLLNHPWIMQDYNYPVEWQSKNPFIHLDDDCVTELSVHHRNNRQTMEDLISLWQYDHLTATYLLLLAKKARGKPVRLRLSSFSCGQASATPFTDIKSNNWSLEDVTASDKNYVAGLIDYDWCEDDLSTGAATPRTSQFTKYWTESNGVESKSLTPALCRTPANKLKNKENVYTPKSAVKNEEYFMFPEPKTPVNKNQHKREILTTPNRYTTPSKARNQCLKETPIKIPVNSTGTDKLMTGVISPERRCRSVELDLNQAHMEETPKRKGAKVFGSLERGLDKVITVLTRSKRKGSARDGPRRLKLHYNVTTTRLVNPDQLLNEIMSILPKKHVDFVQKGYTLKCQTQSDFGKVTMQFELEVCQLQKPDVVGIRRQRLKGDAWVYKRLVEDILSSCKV
Chain of Serine/threonine-protein kinase pim-2 (Homo sapiens) (Q9P1W9 whole entry, looked up): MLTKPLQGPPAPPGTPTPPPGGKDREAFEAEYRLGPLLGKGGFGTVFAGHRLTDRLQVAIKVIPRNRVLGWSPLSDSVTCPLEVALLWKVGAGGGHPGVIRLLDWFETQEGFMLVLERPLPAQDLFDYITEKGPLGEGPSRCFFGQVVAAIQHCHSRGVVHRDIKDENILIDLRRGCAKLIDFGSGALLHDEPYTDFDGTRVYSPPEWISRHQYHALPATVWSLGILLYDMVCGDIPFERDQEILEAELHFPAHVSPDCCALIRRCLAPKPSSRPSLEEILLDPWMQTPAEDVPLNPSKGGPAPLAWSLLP

For the molecule `CS(=O)(=O)CCNCc1ccc(-c2ccc3ncnc(Nc4ccc(OCc5ccccc5)c(C(F)(F)F)c4)c3c2)o1`, the inhibition is 4.16% in assay [1]; 2.86% in assay [2]; 3.74% in assay [3]; 2.98% in assay [4]; 2.19% in [5]; 2.1% in assay [6]. For the same molecule, the inhibition is 3.92% in assay [7]; -0.02% in [8]; 4.64% in [9]; 0.21% in [10]; 1.46% in assay [11]; 0% in [12]. In addition, the inhibition in assay [13] was 0.88%; in [14], 7.15%; in [15], 6.03%; in [16], 5.4%; in [17], 5.06%; in [18], -0.57%. The inhibition in assay [19] came to 1.31%; in assay [20] it was 0.54%.

As to `CCn1c(-c2nonc2N)nc2ccccc21`, the inhibition in [1] was determined as 22.2%; in assay [2] it was 1.04%; in assay [3] it was 2.84%; in assay [4], 1.29%; in assay [5], 7.45%; in [6], 1.93%. In addition, the inhibition in assay [7] is 8.64%; in assay [8], 0.78%; in assay [9], 14.7%; in assay [10], -0.05%; in [11] it was 2.79%; in [12] it was 1.01%. The inhibition was 0.51% in [13]; 2.03% in [14]; 2.71% in assay [15]; 3.71% in assay [16]; 0.96% in assay [17]; 0.21% in assay [18]. In addition, the inhibition in assay [19] was 4.54%; in assay [20] it was -0.12%.

With `CCNC(=O)O[C@H]1CN[C@H](C#Cc2cc3ncnc(Nc4ccc(OCc5cccc(F)c5)c(Cl)c4)c3s2)C1`, the inhibition stood at 2.72% in assay [1]; 0.88% in assay [2]; 1.97% in assay [3]; 4.18% in assay [4]; 4.99% in assay [5]; 2.75% in assay [6]. Further, the inhibition is 4.73% in assay [7]; 0.73% in assay [8]; 5.72% in assay [9]; -0.45% in assay [10]; 2.03% in assay [11]; 0.27% in assay [12]. In addition, the inhibition is -1.53% in assay [13]; 0.81% in assay [14]; 0.44% in assay [15]; 3.66% in [16]; 0.88% in [17]; 0.78% in assay [18]. Further, the inhibition in [19] is 0.26%; in assay [20], -0.1%.

Take `NS(=O)(=O)c1ccc(N/N=C2\C(=O)Nc3ccc4ncccc4c32)cc1`: the inhibition in assay [1] was found to be 40.9%; in assay [2], 11.4%; in [3] it was 52%; in assay [4], 50.3%; in assay [5], 93.4%; in assay [6], 4%. For the same molecule, the inhibition in assay [7] was 19.4%; in [8] it was 2.52%; in assay [9], 20.4%; in [10], 5.97%; in [11], 35.3%; in [12], -0.19%. The inhibition is -1.87% in assay [13]; 11.2% in [14]; 50% in assay [15]; 3.72% in [16]; 14.1% in [17]; 1.89% in [18]. The inhibition in [19] worked out at 15.9%; in assay [20], 1.2%.

With `CCOc1ccc2c(-c3ccnc(Nc4cccc(C(F)(F)F)c4)n3)cnn2n1`, the inhibition in assay [1] amounted to 0.96%; in assay [2], 1.1%; in assay [3], 1.8%; in assay [4], 1.46%; in assay [5], 3.63%; in assay [6], 2.65%. Moreover, the inhibition in assay [7] was 4.31%; in [8] it was -0.81%; in assay [9], 3.49%; in assay [10], 0.02%; in [11], 0.82%; in assay [12] it was 0.62%. Besides, the inhibition in assay [13] is 0.46%; in assay [14] it was 2.65%; in assay [15], 6.48%; in assay [16] it was 3.64%; in assay [17], 3.92%; in [18], -1.05%. For the same molecule, the inhibition in assay [19] was -1.35%; in assay [20], 0.55%.

Consider `c1ccc(-c2nc3n(c2-c2ccc4c(c2)OCO4)CCC3)nc1`, for which the inhibition in assay [1] was 4.15%; in assay [2], 1.03%; in [3], 2.7%; in [4], 2.58%; in [5], 4.77%; in assay [6], 1.71%. Moreover, the inhibition in [7] is 3.75%; in assay [8], 0.98%; in assay [9] it was -0.19%; in assay [10], 2.71%; in assay [11], 1.22%; in assay [12], -5.85%. The inhibition in assay [13] is -0.24%; in assay [14], 3.66%; in [15], 2.79%; in assay [16], 1.19%; in assay [17], 0.01%; in [18], 0.37%. Besides, the values for the inhibition in [19] and in assay [20] were 0.72% and -0.34%, respectively.

`COc1cccc(-n2ncc3c(N/N=C/c4ccc(F)cc4)ncnc32)c1`: the inhibition in [1] stood at 6.87%; in assay [2], 1.23%; in assay [3] it was 2.4%; in assay [4] it was 2.6%; in assay [5], 5.51%; in assay [6], 4.58%. Also, the inhibition in assay [7] was determined as 17.5%; in [8], 4.13%; in assay [9], 13.3%; in assay [10] it was 1.91%; in assay [11], 1.76%; in assay [12], 0.08%. Besides, the inhibition in [13] came to 0.35%; in [14] it was 2.66%; in [15], 5.43%; in assay [16] it was 5.34%; in [17], 6.87%; in [18], 1.15%. The inhibition was 1.15% in [19] and -0.5% in assay [20].
